# Source: PubChem
# This is a sample that favours compounds with a hit; in the whole collection about 1.5% have one here.
# Giardia kill = Small Molecules that selectively kill Giardia lamblia: qHTS | Giardia lamblia trophozoite viability | activity change, % at 7.66 µM, hits read low | 0.15% of 340,000 active; in the data active means activity change below about -80%; inconclusive means between about -30% and that limit;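 further: parasites exposed to compound for two days anaerobically before the ATP read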
#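 Luminescence from cellular ATP indicates surviving trophozoites (100 cells/well) following 48 hrs anaerobic compound treatment at 37 deg C; signal develops 15-30 min at room temperature.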
# rTrxR1 inhibitor = qHTS Assay for Inhibitors of Mammalian Selenoprotein Thioredoxin Reductase 1 (TrxR1): qHTS | Thioredoxin reductase 1, cytoplasmic (Rattus norvegicus), O89049 | Potency, µM (doses to about 114 µM), inactives show at the top dose activity change, negative = inhibition, hits mostly inhibitors | recombinant rTrxR1, NADPH fluorescence consumption, selenite substrate | 1% of 390,000 active; further: potency means the concentration at half of the fitted maximal effect; nearly all actives have a fitted effect of over 65% in size
#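 Rat TrxR1 (90 nM in the dispensed reagent) was pre-reduced with 400 uM NADPH for 5 min at room temperature, then incubated with compound for 15 min. After 400 uM selenite was added, NADPH fluorescence (Ex 340/Em 450 nm) was followed for 8 min.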
# GALK inh = qHTS Assay for Inhibitors of Human Galactokinase (GALK). AID 1868, 2009. Potency, µM (top dose mostly 57.5 µM), without a hit: at the top dose activity change, negative = inhibition, hits mostly inhibitors. 0.007% of 270,000 active. Purified GALK, Kinase-Glo residual ATP luminescence. P51570; further: potency means the concentration at half of the fitted maximal effect
#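 The enzyme phosphorylates galactose (100 uM) using ATP (35 uM); inhibition is detected as higher residual ATP, quantified by bioluminescence after 1 h reaction at room temperature, pH 8.0.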
# Coupling enz = qHTS Assay for Inhibitors of Fructose-1,6-bisphosphate Aldolase from Giardia Lamblia: Coupling assay counterscreen; coupling enzyme system counterscreen, AmpLite Red fluorescence; activity change, negative = inhibition, % at 58.2 µM, hits read low; 0.67% of 290,000 active; AID 2472, 2010; in the data active means activity change below about -30%
#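 Counterscreen lacking aldolase: glyceraldehyde-3-phosphate coupling-enzyme reagent preincubated 10 min at RT with compound (at 57.5 uM final), then substrate/coupling system with AmpLite Red added; fluorescence read at 525/598 nm after 20 min RT.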
# PI4K2A inh = qHTS for small molecular inhibitors of PI4K2A; purified PI4K2A, ADP-Glo luminescence, 1 h; stronger effect = lower value; activity change, negative = inhibition, % at 76.9 µM; Phosphatidylinositol 4-kinase type 2-alpha (Homo sapiens), Q9BTU6; AID 1346378, 2018; 0.13% of 420,000 active; in the data active means activity change below about -50%; inconclusive means mostly about -30% to -49%;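 further: -100% = wells without enzyme as full effect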
# Target sequence (Q9BTU6 whole entry, looked up): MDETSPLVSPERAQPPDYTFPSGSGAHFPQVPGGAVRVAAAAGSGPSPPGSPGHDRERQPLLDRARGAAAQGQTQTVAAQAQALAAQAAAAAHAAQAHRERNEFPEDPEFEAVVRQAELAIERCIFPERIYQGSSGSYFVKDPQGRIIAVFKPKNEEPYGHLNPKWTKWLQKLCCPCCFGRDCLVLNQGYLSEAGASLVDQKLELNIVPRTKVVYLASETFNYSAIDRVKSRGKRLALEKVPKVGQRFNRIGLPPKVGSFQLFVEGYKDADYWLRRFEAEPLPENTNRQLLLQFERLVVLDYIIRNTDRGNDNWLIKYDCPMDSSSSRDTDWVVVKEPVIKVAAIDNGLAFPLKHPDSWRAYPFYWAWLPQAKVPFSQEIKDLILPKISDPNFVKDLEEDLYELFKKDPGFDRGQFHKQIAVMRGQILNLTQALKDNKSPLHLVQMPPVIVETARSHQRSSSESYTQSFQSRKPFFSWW
#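 ADP-Glo luminescence measured ADP generated by PI4K2A enzyme (4 ug/mL before mixing) with 1.2 mM PI substrate (pre-mix) and 300 microM ATP (pre-mix). Tris pH7.5 buffer with MgCl2, Triton X-100; 1 h reaction at ambient temperature.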
# TrxR1 substrate = qHTS Assay for Substrates of Mammalian Selenoprotein Thioredoxin Reductase 1 (TrxR1): qHTS. Thioredoxin reductase 1, cytoplasmic (Rattus norvegicus), O89049. purified TrxR1 substrate turnover, NADPH consumption readout. Potency, µM (series often up to 114 µM), for the others: at the highest dose activity change, negative = substrate turnover. 0.01% of 390,000 active; further: potency means the concentration at half of the fitted maximal effect; nearly all actives have a fitted effect of over 50% in size
#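 Rat TrxR1, dispensed at 90 nM, was prereduced with 400 uM NADPH (final) for 5 min at ~22 deg C, then incubated with compound 15 min before 400 uM selenite. A first-read NADPH fluorescence drop versus no-compound background flagged substrates.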
# * = called active by the depositor; ? = inconclusive; . = no result given; ! = not confirmed by another sample; [ ] = another dose, or the depositor's remark. Unless noted, the call rests on the fitted dose curve; in most records, active means well fitted curve in the direction sought with a large enough effect; inconclusive means small, poorly fitted or top-dose-only effect, or another doubt; inactive means no such curve, though single readings can be large; an effect the other way counts as inactive or inconclusive. Unless noted, on the % scale 0 is the no-effect control and ±100 the full control effect.
SMILES,Giardia kill,rTrxR1 inhibitor,GALK inh,Coupling enz,PI4K2A inh,TrxR1 substrate
O=[n+]1c2c(n([O-])c3cc(F)c(F)cc31)CCCC2,-5,3.5µM*,-1%,-4,-3,-8%
CCc1nnc(NS(=O)(=O)c2ccc(NC(=S)NC(=O)c3ccc(OC)c(OC)c3)cc2)s1,-3,?,0%,9,-2,-3%
Cc1cccc(OCCC(=O)NO)c1,.,11%,.,.,.,4%
OC(c1ccccc1)C1CN(Cc2ccccc2)CCC1(O)c1ccccc1 (centres undefined),-23,?,0%,6,-1,16%
Cc1ccc(NC(=O)c2nc(S(=O)(=O)Cc3ccccc3C)ncc2Cl)cc1C,?,32µM*,3%,3,10,1%
COc1cc(C(=O)OCCNC(=O)c2cccnc2)cc(OC)c1OC,1,-7%,.,.,-19,3%[57.1 µM]
COc1ccc(C2=CC3=C(Br)C(=O)C(C)(OC(=O)C4CCCC4)C(=O)C3=CO2)cc1 (centres undefined),-11,?,-2%,2,?,4%
CCCCn1c(NC(C)=O)c(C#N)c2nc3ccccc3nc21,-4,16%[57.1 µM],0%,-59*,-6,78%[57.1 µM]
CCCCC/C=C\C\C=C/C=C/C=C/[C@@H](SCC(NC(=O)CCC(N)C(=O)O)C(=O)NCC(=O)O)[C@@H](O)CCCC(=O)O (some centres undefined),.,.,.,1,.,.
NC(=O)C1(N2CCCCC2)CCN(CCCN2c3ccccc3CCc3ccc(Cl)cc32)CC1,.,.,.,.,3,.
O=C1C(=O)C(c2cc(O)c(O)c(O)c2)Oc2cc(O)cc(O)c21 (centres undefined),-25,13µM*,.,.,.,-6%
O=C(Cn1cc(C(=O)c2ccncc2)c(=O)c2cc(F)ccc21)Nc1ccc(Cl)cc1,.,16%[57.1 µM],.,.,2,0%[57.1 µM]
O=C(CSc1ccc(-c2ccco2)nn1)Nc1ccccc1F,-15,20µM*,-3%,.,-1,8%
COc1ccc(NC(=O)c2cc(-c3ccc(C)o3)nc3ccccc23)cc1OC,-3,28µM*,3%,-1,-14,8%[57.1 µM]
Cc1cccc(CNC(=O)c2ccc(NC(=O)N3CC(C)Sc4ccccc43)cc2)c1 (centres undefined),.,4%,.,.,-2,0%
O=C(CN1CCN(C(c2ccccc2)c2ccccc2)CC1)N1CCOCC1,0,4%,-3%,-4,-3,8%
COc1ccc(S[C@]2(C(=O)N3CCCC3)CC(=O)N(C(=O)C3CC3)[C@@H]2c2ccc(OC)cc2)cc1,.,.,.,.,-2,.
Cc1ccc(Cl)cc1N1CCN(C(=O)c2sc3nc4n(c(=O)c3c2C)CCC4)CC1,.,14%,.,.,0,8%[11.4 µM]
O=C(CCN1CCOCC1)c1ccc2c(c1)OCCO2,-1,4µM*,-2%,-3,11,7%
COc1ccc(C(C[N+](=O)[O-])c2c(-c3ccccc3)cc3ccccn23)cc1OC (centres undefined),-9,16µM*,6%,-9,-4,-5%
COC(=O)N1C2=C(c3ccccc3[C@@H]1CC(=O)Nc1ccc3ccc4cccc5ccc1c3c45)[C@@H]1C(=O)N(c3ccccc3)C(=O)[C@@H]1[C@H](C)C2,.,.,.,0,.,.
CCCCC1CCC(C(=O)N2CC(=O)Nc3ccc(Cl)cc3C2c2ccc(F)cc2)CC1 (centres undefined),.,37%,.,.,-5,9%
COc1cc(/C=N/N2C(=O)CSC2=S)ccc1O,2,32µM*,-2%,0,-10,-14%
COc1ccc2c(c1)CCc1cnc(N)nc1-2,-19,27%[57.1 µM],-2%,-13,-5,42%[57.1 µM]
CSc1nc(O)c(C(c2cccc([N+](=O)[O-])c2)c2c(O)nc(SC)[nH]c2=O)c(=O)[nH]1,-26,45µM*,-3%,12,-10,-14%
SMILES,Giardia kill,rTrxR1 inhibitor,GALK inh,Coupling enz,PI4K2A inh,TrxR1 substrate
O=C(CCc1ccc(S(=O)(=O)N2CCOCC2)cc1)N/N=C/c1ccc(F)cc1F,2,36%[57.1 µM],10%,5,-2,-15%[57.1 µM]
CCOC(=O)N1CCN(C(=O)C2CCN(C(=O)c3ccccc3C)CC2)CC1,12,2.5µM*,.,.,-3,6%
Oc1ccc(/C=N/N2CCCCC2)c(O)c1O,-2,-16%,12%,-53*,-10,-13%
O=C(O)Cc1c[nH]c2ccc(O)cc12,4,11µM*!,.,.,2,23%[57.1 µM]
Cc1ccc(NC(=O)c2cc(N3C(=O)C=CC3=O)ccc2Cl)cc1C,-11,3.2µM*,1%,6,0,-2%
COc1ccccc1CNC(=O)COC(=O)c1cc(-c2ccco2)nc2ccccc12,-3,?,1%,3,-53*,26%
CCOC(=O)c1c(N)sc(C(N)=O)c1C,-6,0%[57.1 µM],1%,6,6,8%[57.1 µM]
COc1ccc(-c2cn3c(n2)sc2cc(C(=O)NCc4ccccc4)ccc23)cc1,.,-1%,.,.,-10,1%
CCOC(=O)C1=C(O)c2ccccc2C(=O)/C1=C\c1ccc(CC)cc1,-8,10µM*,-3%,-48*,-4,-19%
Nc1cccc2cccnc12,.,23%[0.0914 µM],.,.,.,2%
COc1cccc(-c2nc(CS(=O)(=O)CC(=O)NC3CCCc4ccccc43)c(C)o2)c1 (centres undefined),-8,10µM*,1%,-1,1,5%[57.1 µM]
CCOc1cccc(C2C=C(c3ccc4c(c3)OCO4)NC(c3ccccc3Cl)N2)c1O (centres undefined),?,-7%,.,.,.,-1%
CCOC(=O)CCCNC(=O)N1CCc2nc(-c3ccccc3)c3c(c2C1)CO[C@@H](C)C3,.,.,.,2,.,.
CCc1ccc(NCCC(=O)c2ccc(Cl)cc2)cc1,-1,?,1%,.,3,13%
Oc1cncc(-c2cccnc2)c1,-19,14%,.,.,1,3%
CC(C)(C)c1ccc(O)c(O)c1,15,22µM*,.,.,3,12%
COc1ccc(C2/C(=C(\O)c3ccc4c(c3)OCCO4)C(=O)C(=O)N2CCCN(C)C)c(OC)c1 (centres undefined),0,10µM*,2%,1,-3,-8%
COc1ccc(NC(=O)Cn2c(=O)n(-c3cccc(C)c3)c(=O)c3c2c2cc(C)ccc2n3C)cc1Cl,.,31%,.,.,-7,62%
O=C(C[n+]1cccc(Br)c1)c1ccc2c(c1)CCCC2,.,-12%,.,.,.,0%
COCCNC(=O)CSc1nc2ccccc2c(=O)n1CCC(=O)N1CCN(c2ccccc2)CC1,-1,11%[57.1 µM],-1%,1,6,3%[57.1 µM]
CCc1nnc(NC(=O)CSc2nccn2Cc2ccc(Cl)cc2)s1,.,-1%[57.1 µM],.,.,-2,-4%[57.1 µM]
COc1cc2c(c(OC)c1OC)-c1c(cc3c(c1OC)OCO3)CC(C)C(C)(O)C2OC(=O)c1ccccc1 (centres undefined),.,.,.,-1,.,.
Cc1ccc(-n2c(SCC(=O)c3ccc(O)c(O)c3)nnc2-c2ccccc2)cc1,.,.,.,.,-13,.
COc1ccccc1NC(=S)NC(=O)Cc1ccccc1,24,-40%,.,.,1,7%[57.1 µM]
O=C(N/N=C/c1ccc([N+](=O)[O-])o1)c1ccc(O)cc1,-26,20µM*,-1%,-7,0,-3%
